“And” between values parts separate entries of the source, which are not always exact repeats. Equal values may be shown once. Inconclusive results are not listed. The source made the active and inactive calls. Calls come from the whole dose curve; as a rule, active = well fitted activation curve with a large enough effect; inconclusive = small, poorly fitted or top-dose-only effect; inactive = no such curve, though single readings can be large or run the other way.
Potency is the fitted concentration of half-maximal effect.

This experiment deals with Cellular tumor antigen p53 (Homo sapiens) (UniProt P04637). The experiment in a line: Primary qHTS for small molecule compounds that upregulate eGFP-tagged delta133p53alpha (in N-terminal) cells. (AID 2060322).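 For activation: cells pre-induced with doxycycline then dosed without doxycycline; series mostly up to about 56 µM; 0% = DMSO vehicle and 100% = reference activator.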 Note: nearly all actives have a fitted effect of over 75% in size. To be noted: NCI-H358 eGFP-delta133p53alpha fluorescence, 24 h; activation: hits give high values. A digest of the protocol: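 NCI-H358 cells pre-induced 24 h with 10 ng/ml doxycycline for eGFP-delta133p53alpha, plated dox-free and exposed 24 h at 37C to titrated compounds. Fixed, Hoechst-stained; gated GFP peak intensity by laser scanning cytometry, normalized to DMSO (0%) and 57.5 uM 5-azacytidine (100%).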
Sequence of Cellular tumor antigen p53 (Homo sapiens) (P04637 whole entry, looked up): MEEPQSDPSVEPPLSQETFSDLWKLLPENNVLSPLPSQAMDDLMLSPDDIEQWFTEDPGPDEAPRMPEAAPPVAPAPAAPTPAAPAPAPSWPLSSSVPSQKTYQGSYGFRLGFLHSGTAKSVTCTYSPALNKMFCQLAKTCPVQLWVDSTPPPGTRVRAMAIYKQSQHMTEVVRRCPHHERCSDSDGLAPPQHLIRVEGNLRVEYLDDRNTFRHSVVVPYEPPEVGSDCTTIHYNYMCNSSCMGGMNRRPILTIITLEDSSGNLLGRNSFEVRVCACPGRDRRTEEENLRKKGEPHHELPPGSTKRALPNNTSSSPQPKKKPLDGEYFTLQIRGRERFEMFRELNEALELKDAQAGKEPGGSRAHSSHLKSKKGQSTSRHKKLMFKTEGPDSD
On the technique in general: qHTS replaces the single test concentration by a dilution series.
In the case of `CC[n+]1c(-c2ccccc2)c2cc(N)ccc2c2ccc(N)cc21`, the Potency is 19.5 µM (active). Consider `CCCCCCC(=O)CCCCCC/C=C/C[C@@H](O)[C@H](O)[C@@](N)(CO)C(=O)O`, for which the activation is 5.86% (inactive). Regarding `Cc1nc(-c2ccc(-c3ccc(C(=O)N4CCc5cc6c(cc54)C4(CCN(C)CC4)CO6)cc3)c(C)c2)no1`, the activation was -21.1% (inactive). The same measure, in the same setting: next, `CC1(C)CC/C(=C/c2ccc(Cl)cc2)C1(O)Cn1cncn1` (stereo not given): 2.51% (inactive); `CCC(=O)CCCCC[C@@H]1NC(=O)[C@H]2CCCCN2C(=O)[C@H]([C@@H](C)CC)NC(=O)[C@H](Cc2cn(OC)c3ccccc23)NC1=O`: -11.2% (inactive). On to `COP(=O)(OC)C(O)C(Cl)(Cl)Cl` (stereo not given), for which the activation was -2.51% (inactive). In the case of `CCOC(=O)C1(c2ccccc2)CCN(CCc2ccc(N)cc2)CC1`, the activation is -6.69% (inactive).

Regarding `CC(C)(C)NCC(O)c1cc(Cl)c(N)c(C(F)(F)F)c1` (stereo not given), the activation was -6.21% (inactive). Take `CC(C)NCC(O)c1ccc([N+](=O)[O-])cc1` (stereo not given): the activation is 16.4% (inactive). Still for that read-out and setting: with `CC1COC2(c3ccccc3Cl)c3cc(Cl)ccc3NC(=O)CN12` (stereo not given) the figure was 28.5% (inactive); with `CC(C)NC(C)C`, -1.69% (inactive).

As for `CCOCCOC(C)=O`, the activation was -27.7% (inactive). As for `O=C(CCCCl)c1ccc(F)cc1`, the activation was -10.9% (inactive).

As to `CCC1(c2ccccc2)CCC(=O)NC1=O` (stereo not given), the activation is 4.18% (inactive).

Turning to `c1ccc(N2CCNCC2)cc1`, the activation was -33.3% (inactive). For the compound `COc1cc(CC(C)N)cc2c1OCO2` (stereo not given), the activation was 6.21% (inactive). Same read-out and setting: next, `COP(=S)(OC)Oc1ccc(S(N)(=O)=O)cc1`: -28.8% (inactive). In the case of `NC1=NC(=O)C(c2ccccc2)O1` (stereo not given), the activation is 0.565% (inactive). Take `O=[N+]([O-])O[C@H]1CO[C@H]2[C@@H]1OC[C@H]2O[N+](=O)[O-]`: the activation is 34.5% (inactive).

As to `CCCCOC(=O)c1ccccc1C(=O)OCc1ccccc1`, the activation is -2.82% (inactive).

As for `CC(C)=CC1C(C(=O)OCN2C(=O)C3=C(CCCC3)C2=O)C1(C)C` (stereo not given), the activation is 17.6% (inactive). Same read-out and setting: with `Clc1ccc(COC(Cn2ccnc2)c2ccc(Cl)cc2Cl)cc1` (stereo not given) the figure was 24.3% (inactive) and 15.7% (inactive). Same read-out and setting: with `NC(=O)CS(=O)C(c1ccccc1)c1ccccc1` (stereo not given) the figure was -6.21% (inactive); with `C1CN2CCC1CC2`, -19.2% (inactive). For `CC(C)(C)[C@]1(O)C[C@@H]2OC(=O)C[C@@]23C(=O)O[C@@H]2OC(=O)[C@H](O)C213` (stereo not given in full), the activation was 7.05% (inactive). Consider `C[C@]12CC[C@H]3[C@@H](CC[C@@]45O[C@H]4C(O)=C(C#N)C[C@]35C)[C@H]1CC[C@H]2O`, for which the Potency was 21.7 µM (active). `CC1=C2[C@H]3OC(=O)[C@@H](C)[C@@H]3CC[C@@]2(C)C=CC1=O`: the activation was 11.7% (inactive). Same read-out and setting: next, `CCN(CC)CCN1C(=O)CN=C(c2ccccc2F)c2cc(Cl)ccc21`: 11.9% (inactive). Consider `C[CH2][Hg][S]c1ccccc1C(=O)O`, for which the Potency is 3.89 µM (active). On to `Cc1ncc2n1-c1ccc(Cl)cc1C(c1ccccc1F)=NC2`, for which the activation is -27.7% (inactive).

For `CC(C)NCC(O)c1ccc(N)c(C#N)c1` (stereo not given), the activation was 1.69% (inactive).

In the case of `Clc1ccc(C(c2ccc(Cl)cc2)C(Cl)(Cl)Cl)cc1`, the activation is -11.9% (inactive). In the case of `CNCC(=O)c1ccc(O)c(O)c1`, the activation was 8.47% (inactive). Still for that read-out and setting: next, `CCCN(CCC)CCc1c[nH]c2ccccc12`: 22% (inactive); `COCC(=O)N(c1c(C)cccc1C)C(C)C(=O)OC` (stereo not given): 18.6% (inactive).

Take `CC1(C)C(C=C(Cl)Cl)C1C(=O)OC(C#N)c1cccc(Oc2ccccc2)c1` (stereo not given): the activation was -23.2% (inactive). `CN(C)C(=O)Oc1cc(OC(=O)N(C)C)cc(C(O)CNC(C)(C)C)c1` (stereo not given): the activation was -17.6% (inactive). The same measure, in the same setting: next, `COc1ccc(CC2NCCc3cc(OC)c(OC)cc32)cc1OC` (stereo not given): -6.46% (inactive); `S=C(SSC(=S)N1CCCCC1)N1CCCCC1`: -16.7% (inactive); `CN1C(=O)NC(=O)C(C)(C2=CCCCC2)C1=O` (stereo not given): 3.35% (inactive).

Source of the values: PubChem BioAssay (NCATS).
